# Results as given in PubChem BioAssay (EPA / NIEHS).
# Calls of active or inactive are those of the source. Rule for the calls: active = hit-call score of the fitted dose curve at least 0.9, where 1 is the maximum; inactive = score below 0.9.
# Read-out: Monokine induced gamma interferon (MIG), CXCL9 (gene 4283)
# Experiment: BSK_3C_MIG: BioMAP Diversity Plus: 3C Assay for Monokine induced gamma interferon (MIG) Biomarker Activity (AID 2283021);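 for AC50: MIG protein level measured by immunoassay in the treated endothelial cultures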
# Details: primary human endothelial cells (HUVEC); actives raise or lower the signal
# Experimental: BSK_3C is a cell-based, multiplexed-readout assay that uses umbilical vein endothelium, a human vascular primary cell, with measurements taken at 24 hours after chemical dosing in a 96-well plate.BSK_3C_MIG is an assay component measured in the BSK_3C assay. It measures MIG antibody related to regulation of gene expression using ELISA technology.Data from the assay component BSK_3C_MIG was analyzed into 1 assay endpoint. This assay endpoint, BSK_3C_MIG, was analyzed with bidirectional fitting relative to DMSO as the negative control and baseline of activity. Using a type of binding reporter, gain or loss-of-signal activity can be used to understand changes in the signaling as they relate to the gene CXCL9. Furthermore, this assay endpoint can be referred to as a primary readout, because this assay has produced multiple assay endpoints where this one serves a signaling function. To generalize the intended target to other relatable targets, this assay endpoint is annotated to the cytokine intended target family, where the subfamily is chemotactic factor.
# The levels of cell surface (or secreted, indicated by the prefix "s") biomarker endpoints were measured by ELISA. Overt cytotoxicity to cells in confluent adherent cultures (all systems other than the BT system) was assessed by measuring total protein levels using sulforhodamine B (SRB) staining in parallel cultures at the time of biomarker measurements, indicated as SRB endpoints. For proliferation assays for adherent cell types, individual cell types are cultured at sub-confluence and relative cell numbers quantified by SRB staining at time points optimized for each system (48 h: 3C and CASM3C systems; 72 h: BT and HDF3CGF systems; 96 h: SAg system). SRB was performed by staining cells with 0.1% SRB after fixation with 10% TCA and reading wells at 560 nm.Viability and proliferation of PBMC (T cells) was quantified by Alamar Blue reduction for the SAg and BT systems. For PBMC viability (referred to as PBMC Cytotoxicity within the assay endpoint names), cells were plated (75,000/well in a 96-well plate) and then chemical samples added for 1 h before addition of activators, SEB and TSST-1 (20 ng/mL final concentration each). Cells were incubated for 90 h. Then, Alamar Blue (20 uL/well) (Invitrogen, Cat DAL1100) was added for 6 h, and the plates were read with a fluorescence microplate reader at 546/580 nm (excitation/emission). For PBMC proliferation, cells were plated and activated as above but incubated for only 16 h prior to addition of Alamar Blue. Plates were read after 6 h.
SMILES,outcome,AC50
CCN(CC)C(=O)C(Cl)=C(C)OP(=O)(OC)OC,inactive,
CCCCOC(=O)COC(=O)c1ccccc1C(=O)OCCCC,inactive,
CN(C)C(=S)S,inactive,
OC(Cc1ccccc1Cl)(Cn1[nH]cnc1=S)C1(Cl)CC1 (stereo not given),inactive,
CCCCCCCCCCCCc1cccc(S(=O)(=O)O)c1,inactive,
CC(C)O.CC(C)O.OCCN(CCO)CCO.OCCN(CCO)CCO.[Ti],inactive,
N#Cc1cccnc1,inactive,
Oc1ccc(Cc2ccc(O)cc2)cc1,inactive,
CC(C=O)Cc1ccc2c(c1)OCO2 (stereo not given),inactive,
CCOP(=S)(OCC)SCS(=O)(=O)C(C)(C)C,inactive,
CCOP(=O)(OCC)OC(=CCl)c1ccc(Cl)cc1Cl,inactive,
[Cl][Sn]([c]1ccccc1)([c]1ccccc1)[c]1ccccc1,,0.436 µM (active)
CCCCCCCCCCCCN(C)C,inactive,
CCOP(=S)(OCC)OP(=S)(OCC)OCC,inactive,
CC(C)N(C(=O)CCl)c1ccccc1,,33.3 µM (active)
CC(C)(C)c1ccccc1O,inactive,
O=S(=O)(c1ccc(Cl)cc1)c1cc(Cl)c(Cl)cc1Cl,inactive,
O=[N+]([O-])c1ccc(Nc2ccccc2)cc1,inactive,
CCOC(=O)CCN(SN(C)C(=O)Oc1cccc2c1OC(C)(C)C2)C(C)C,inactive,
O=C(O)COc1cc(Cl)c(Cl)cc1Cl,inactive,

SMILES,outcome,AC50
OC(Cc1ccccc1Cl)(Cn1cncn1)C1(Cl)CC1 (stereo not given),inactive,
CC(C)=CC1C(C(=O)OCc2cccc(Oc3ccccc3)c2)C1(C)C (stereo not given),inactive,
Nc1c(Oc2ccccc2)cc(O)c2c1C(=O)c1ccccc1C2=O,inactive,
CC(C)(COCC1CO1)COCC1CO1 (stereo not given),inactive,
Oc1cc(Cl)c(Cl)cc1Cl,inactive,
Cc1ccc(OP(=O)(Oc2ccc(C)cc2C)Oc2ccc(C)cc2C)c(C)c1,inactive,
Oc1cccc(-c2ccccc2)c1,inactive,
O=C(Cc1ccccc1)OCCc1ccccc1,inactive,
O=C(CCl)NCO,inactive,
CCOP(=O)(OCC)SCCSCC,inactive,
C[C@]12CC[C@@H](O)C[C@@H]1CC[C@@H]1[C@@H]2CC[C@]2(C)C(=O)CC[C@@H]12,inactive,
O=c1oc2ccccc2c(O)c1C(CC(O)c1ccc(-c2ccc(Br)cc2)cc1)c1ccccc1 (stereo not given),,31.2 µM (active)
CCOC(=O)C(SP(=S)(OC)OC)c1ccccc1 (stereo not given),inactive,
CC1(C)[C@H](C(=O)O[C@H](C#N)c2cccc(Oc3ccccc3)c2)[C@@H]1/C=C(\Cl)C(F)(F)F,inactive,
COc1ccccc1N,inactive,
Cc1cc(C(C)(C)c2ccc(O)c(C)c2)ccc1O,inactive,
C=CC(Cl)CCl (stereo not given),inactive,
c1ccc(-c2cccc(-c3ccccc3)c2)cc1,inactive,
Cc1cc(Cl)ccc1OC(C)C(=O)O (stereo not given),inactive,
Oc1c(Cl)cc(Cl)cc1Cl,inactive,
